# The whole screen tested about 350,000 compounds, of which about 1,600 (0.46%) were called active. The full list was thinned out, with actives kept by preference. A number with no mark means an inactive call.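 How the source made its calls: active means activation of at least 50%, plus an integration ratio under a set limit after plate pattern correction; inactive means the rest.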
# Tested on: CRF-binding protein / CRF receptor 2 complex (human)
# Test: activators of CRF-R2 with CRF-BP – cell-based, HEK293, calcium dye fluorescence, uHTS, primary screen (AID 588473);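 further: plate controls were neutral control wells without compound for no effect and CRF at EC100 for full effect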
# Conditions: calcium dye fluorescence (FLIPR), at 13.2 µM, active compounds read high, percent of saturating CRF peptide response
row,Compound,activation
1,CCN(CC)c1ccc(C(=O)N/N=C(\C)c2cccc(OC)c2)cc1,0.09%
2,COc1cccc(CNS(=O)(=O)c2ccc3c(c2)N(C(C)=O)CCS3)c1,1.61%
3,CC/C(=N\O)C(C)(C)/[N+]([O-])=C/c1ccc(Br)cc1,0.05%
4,CC(=O)Nc1ccccc1Sc1ccc2c3c(cccc13)C(=O)N(c1ccc(C)cc1)C2=O,87.7% (active)
5,CC(C)(C)Nc1c(-c2cccs2)nc2ccccn12,-0.46%
6,N#C/C=C(/c1ccc(F)cc1)N1CCOCC1,-1.81%
7,Cn1c2c(c(=O)n(C)c1=O)CN(Cc1ccco1)CN2,2.8%
8,Cn1c(=O)c2c(nc(N3CCOCC3)n2CCNC2=NCCC2)n(C)c1=O,-1.41%
9,COc1ccc(N2CCN(C(CNS(=O)(=O)c3ccc(C)cc3)c3ccccc3)CC2)cc1 (stereo unspecified),-2.07%
10,CC(C)CNC(=O)/C=C/C(=O)O,-1.76%
11,CCN(CC)c1ccc2oc(=O)c(C)nc2c1,111% (active)
12,CN(C)c1ccc(C=C2C(=O)OC3(CCCC3)OC2=O)cc1,23.8%
13,CC(OC(=O)CCCOc1ccccc1)C(=O)Nc1ccc(Cl)cn1 (stereo unspecified),-1.67%
14,CC(OC(=O)CN1C(=O)C2CCCCC2C1=O)C(=O)Nc1ncc(Cl)cc1Cl (stereo unspecified),0.41%
15,COc1cc(C(=O)NNC(=O)CN2C(=O)NC3(CCCC3)C2=O)cc(OC)c1OC,0.66%
16,COc1ccc(/C=C(\C#N)C(=O)OCC(=O)N(C)C2CCS(=O)(=O)C2)cc1 (stereo unspecified),-0.47%
17,CCCCN1C[C@H](c2ccc(Br)cc2)[C@@H](CC(=O)Nc2ccc(Br)cc2)C1=O,-0.04%
18,CC(C(=O)N1CCN(c2ccccc2F)CC1)c1ccc([N+](=O)[O-])cc1 (stereo unspecified),-0.08%
19,CC1COc2ccccc2N1S(=O)(=O)c1ccccc1 (stereo unspecified),2.38%
20,CC(C)[C@H](NC(=O)N1c2ccccc2NC(=O)[C@@H]1C(C)C)C(=O)N[C@H](C(=O)O)c1ccccc1,0.51%
21,CCCCN1CCNC1=S,-0.03%

row,Compound,activation
1,CCc1ccccc1N1CN(Cc2ccco2)CNC1=S,80.2% (active)
2,CCCCNC(=O)C(C)N(CCN(C)C)C(=O)CCCN1C(=O)NC(c2ccc(Cl)cc2)C(C(=O)OCc2ccccc2)=C1C (stereo unspecified),-0.71%
3,COc1cc(OC)cc(C(=O)N[C@H](C(=O)OCC(=O)NC(C)c2ccccc2)C(C)C)c1 (stereo partly specified),102% (active)
4,CCCN(CC(=O)Nc1ccc(C(N)=O)cc1)CC(=O)Nc1ccccc1C,-1.42%
5,CCOC(=O)/C(C#N)=C/c1ccc(N2CCN(Cc3ccccc3)CC2)cc1,100% (active)
6,O=C1NC(Nc2nc3ccccc3s2)(C(F)(F)F)C(=O)N1C1CCCCC1 (stereo unspecified),-0.92%
7,O=[N+]([O-])c1cc(S(=O)(=O)NCCc2ccccn2)ccc1Cl,1.07%
8,O=C(NNC(=S)Nc1ccc(Br)cc1Cl)c1ccco1,-1.64%
9,CC(C)C(=O)NC(=S)Nc1ccccc1F,-2.1%
10,Cc1ccc(-n2c(C)cc(C(=O)CSc3nnc4ccccn34)c2C)cc1,-0.98%
11,Cc1ccc(NC(=O)C(C)c2cccc(C(=O)c3ccccc3)c2)cc1 (stereo unspecified),-1.3%
12,COc1cc(CCC(=O)OCC(=O)Nc2cccc(S(N)(=O)=O)c2)cc(OC)c1OC,1.86%
13,O=C1NC[C@@H](c2ccccc2)OC(=O)[C@H](Cc2ccc(F)cc2)CC/C=C/C[C@H]1CC(=O)N(CCO)Cc1ccccc1,54.7% (active)
14,COc1cc(/C=C2\CCCc3c2nc2ccccc2c3C(=O)O)cc(Cl)c1O,0.27%
15,Cn1cccc1C(=O)NNC(=O)COc1ccc(Br)cc1,0.35%
16,O=C(OCCN=C1NS(=O)(=O)c2ccccc21)c1cccc([N+](=O)[O-])c1,-1.89%
17,COc1ccc(CCNC(=O)C(=O)NCC2OCCN2S(=O)(=O)c2cccs2)cc1OC (stereo unspecified),-0.25%
18,CCN1/C(=C\c2ccc3ccccc3[n+]2CC)Sc2cc(C)ccc21,200% (active)
19,CCOc1cc(/C=C(\C#N)c2nc(-c3cccs3)c(NC(C)=O)s2)ccc1O,222% (active)
20,CC(OC(=O)c1ccc(NC(=O)CC#N)cc1)C(=O)Nc1ccc(S(=O)(=O)N2CCCC2)cc1 (stereo unspecified),-0.83%

# — PubChem BioAssay AID588473 (Sanford-Burnham Center for Chemical Genomics, 2011)
